Experimental data from PubChem BioAssay AID371 (SRMLSC, 2006).
In all, about 3,300 compounds went through this assay and about 280 (8.5%) were called active.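 How the source made its calls: active means mean growth inhibition over the two runs of 50% or more; inactive means mean growth inhibition under 50%.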 Shown is part of a subset that was picked to be rich in actives.

Assay: A549 NSCLC cell proliferation inhibitors – ATP luminescence, human non-small cell lung line, primary screen (AID 371);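 further: compound exposure lasted 72 h before the ATP read; 0% = untreated cell signal and 100% = no luminescence left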
Details: at 10 µM, hits give high values

Growth inhibition, inactive:
CC1CCc2cc(F)cc3c(O)c(C(=O)Nc4cnccn4)c(=O)n1c23 (configuration not stated) 26.4%
Cn1c(=O)n(CCC(=O)O)c2ccccc21 1.48%
COc1ccc(C2(CN(C(C)=O)C(C)=O)CCCC2)cc1OC 9.44%
O=C(O)CC(SCc1ccc(C(=O)O)o1)C(=O)O (configuration not stated) -5.57%
CC(=O)Oc1oc(-c2ccccc2)nc1/C=N/c1ccccn1 17.6%
CCN(CC)CCn1c(O)c(N=O)c2ccccc21 2.91%
Cc1ccc(S(=O)(=O)N(CC(O)CN(C)C)c2ccccc2)cc1 (configuration not stated) 5.21%
COc1ccc(C(=O)CCN2CCCCCC2)cc1 2.68%
Cc1ccc(-c2ccccc2NC(=O)C2C3C=CC(C3)C2C(=O)O)o1 (configuration not stated) 1.09%
CN(C=C1C(=O)CC(C)(C)CC1=O)CCN1CCNCC1 3.03%
c1csc(-c2nn3c(C4CCCCC4)nnc3s2)c1 7.39%
C=CCN(CC=C)c1nc2ccccc2nc1C(C#N)C(=O)OC(C)C (configuration not stated) 23.2%
CCOc1cccc(-c2nnc3sc(-c4ccc(C)cc4)nn23)c1 48.3%
CSc1nnc2n(C3CCCCC3)c(=O)c3c4c(sc3n12)CCCC4 6.35%
COC(=O)c1ccc(C2/C(=C(\O)c3cccc(OC)c3)C(=O)C(=O)N2CCCN(C)C)cc1 (configuration not stated) 1.92%
CC[C@H]1OC(=O)C[C@@H](O)[C@H](C)[C@@H](O[C@@H]2O[C@H](C)C[C@H](N(C)C)[C@H]2O)[C@@H](CC=O)C[C@@H](C)C(=O)C=C[C@]2(C)O[C@H]2[C@@H]1C 24.4%
CC(NCCc1ccc(O)cc1)C(O)c1ccc(O)cc1 (configuration not stated) 1.42%
CNC(=O)c1cc2ccccc2o1 -3.18%
CCCc1cc(-n2ccnc2C)n2c(nc3ccccc32)c1C#N -0.15%
COc1ccc(C(=O)Nc2nc(N)n(-c3ccccc3)n2)cc1OC 1.17%
C(=C\c1ccccc1)/CN1CCN(C(c2ccccc2)c2ccccc2)CC1 22.9%
Cc1nn(CC(=O)NCCN2CCOCC2)c(=O)c2ccccc12 1.62%
CCN(CC)CCNc1ncnc2c1[nH]c1ccc(OC)cc12 42.2%
CCOCCSc1nc2c(c(=O)[nH]c(=O)n2C)n1CCCc1ccccc1 20.2%
c1ccc(-c2nnc3sc(Cc4cccs4)nn23)cc1 21.9%
O=C(NC1CCCCC1)Nn1c(-c2ccccc2)nc2ccccc2c1=O 5.81%
COc1ccccc1NC(=O)CSc1nnc(-c2ccc(NC(C)=O)cc2)n1C -3.92%
CC(C)Cn1cnc2c(c1=O)c1nc3ccccc3nc1n2Cc1ccc2c(c1)OCO2 12.6%
CC1(C)Cc2c(C#N)c(N3CCOCC3)nc(Cc3ccccc3)c2CO1 16.7%
Cc1nnc(SCC(=O)N2CCOCC2)c2ccccc12 -4.15%
CCSc1nnc(N(CCC#N)CCC#N)s1 4.31%
COc1ccc(C2/C(=C(/O)c3cnn(-c4ccccc4)c3C)C(=O)C(=O)N2CCN(C)C)cc1OC (configuration not stated) 7.72%
C/C(=N\O)C1(C)N(O)C(C)(C)C(c2ccco2)=[N+]1[O-] (configuration not stated) 2.56%
CN(CCCCCC(=O)/C=N/O)Cc1ccccc1 1.07%
CCc1ccccc1NC(=O)CSC1=C(C#N)C(c2ccc(O)c(OC)c2)C2=C(CCCC2=O)N1 (configuration not stated) 35%
CCOC(=O)C1=C(C)N=C2SC(C)C(=O)N2C1c1cccc(F)c1 (configuration not stated) -4.33%
CCCOc1cccc(C2C(C(=O)c3ccc(C)o3)=C(O)C(=O)N2CCCN(C)C)c1 (configuration not stated) 2.48%
Cc1ccc(C(=O)C2=C(O)C(=O)N(c3ncccn3)C2c2cccc(Cl)c2)o1 (configuration not stated) -5.18%
COc1ccc(Cn2c(N)c(C#N)c3nc4ccccc4nc32)cc1OC 11.7%
COc1ccc(C(=O)N/C(N)=N/c2nc3ccccc3o2)cc1 28.8%
CCNC(=O)N(C(=O)NCC)n1c(C)nnc1C -3.85%
COc1cccc(COc2nc3c(c(=O)n(C)c(=O)n3C)n2C)c1 29.5%
CCN(CC)CCN1C(=O)C(=O)/C(=C(/O)c2ccc(OC)cc2)C1c1ccco1 (configuration not stated) 2.24%
OCCNc1nc(-c2ccccc2)c2ccccc2n1 -2.09%
Cc1nc2oc(C(=O)c3ccc(Br)cc3)c(N)c2c2c1COC(C)(C)C2 24.5%
CCCCNC(=O)c1c(N)n(/N=C/c2cccnc2)c2nc3ccccc3nc12 5.46%
Cc1cc(OCCN2CCOCC2)nc2ccccc12 10.6%
O=C(NCCO)C1(c2ccccc2)CCCC1 0.3%
Nc1c2c(nc3ccccc13)N(C1CCCCC1)CC2 38.8%

Growth inhibition, active:
CC(=O)Oc1cccc2c1C(=O)c1c(OC(C)=O)cc(C(=O)O)cc1C2=O 57.8%
COc1ccccc1-n1c(N)c(C(=O)NCC2CCCO2)c2nc3ccccc3nc21 (configuration not stated) 52.9%
C[C@]12CC[C@@H]3c4ccc(OC(=O)c5ccccc5)cc4CC[C@H]3[C@@H]1CC[C@@H]2O 73.8%
C[C@@H]1C[C@H](Nc2ccccc2)c2ccccc2N1C(=O)c1cccnc1 53.7%
Oc1ccc(/C=C/c2cc(O)cc(O)c2)cc1 63.9%
COc1cccc(-c2nc(NC(C)C)c3ccccc3n2)c1O 77.9%
COc1cccc(C2=CC(c3ccc(N(C)C)cc3)n3nnnc3N2)c1 (configuration not stated) 58.6%
Cc1cccc(C)c1OCC(=O)Nc1cccc(-c2nnc(-c3ccccc3)o2)c1 53%
N#CC1=C(N)NC(SCc2ccc(F)cc2)=C(C#N)C12CCCCC2 84.3%
CC[C@H]1CN2CCc3cc(OC)c(OC)cc3[C@@H]2C[C@@H]1C[C@H]1NCCc2cc(OC)c(OC)cc21 78.5%
CCOc1ccc(C2=Nn3c(nnc3-c3ccccc3OC)SC2)cc1 66%
COc1cc2c(C(=O)N3CCN(c4ccccc4)CC3)c(C)oc2cc1Br 60.9%
COc1cccc(-c2nc(N3CCC(C)CC3)c3ccccc3n2)c1O 53.7%
